Bioassay records (PubChem)
KCNQ2 pot – enhances the rat KCNQ2 potassium channel | O88943 | CHO-K1 KCNQ2, FluxOR thallium flux fluorescence; stronger effect = higher value | B-score at 10 µM | 0.54% of 310,000 active | AID 2239;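 active means fluorescence ratio B-score at least 3 SD of library B-scores, with initial fluorescence B-score within 3 of them, cut at about 5.3 in these data; same plate scores as AID 2156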;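 further: B-score of peak minus minimum over baseline fluorescence ratio after K+ and Tl+ stimulus; positive B-score means potentiation of KCNQ2 with more thallium influx and brighter signal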
KCNQ2 inh – inhibitors of rat KCNQ2 potassium channel | 1.1% of 310,000 active | O88943 | B-score at 10 µM | CHO-K1 KCNQ2, FluxOR thallium flux, 20 min; stronger effect = lower value;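 active means fluorescence ratio B-score at most minus 3 library SDs, with starting brightness B-score within 2 library SDs, cut at about -5.5 in these data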
Kir21 conf inh – confirmation of mouse Kir2.1 potassium channel inhibitors; shares compounds with KCNQ2 pot; Kir2.1-expressing cells, FluxOR thallium flux fluorescence; stronger effect = lower value; Tl flux remaining, % of negative control (stronger effect = lower value), % at 10 µM; 41% of 2,300 active; AID 2032;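 active means Primary-screen hit whose thallium flux fell at least 3 control SD below untreated wells in both duplicates, with normal baseline fluorescence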
Target sequence (P35561 whole entry, looked up): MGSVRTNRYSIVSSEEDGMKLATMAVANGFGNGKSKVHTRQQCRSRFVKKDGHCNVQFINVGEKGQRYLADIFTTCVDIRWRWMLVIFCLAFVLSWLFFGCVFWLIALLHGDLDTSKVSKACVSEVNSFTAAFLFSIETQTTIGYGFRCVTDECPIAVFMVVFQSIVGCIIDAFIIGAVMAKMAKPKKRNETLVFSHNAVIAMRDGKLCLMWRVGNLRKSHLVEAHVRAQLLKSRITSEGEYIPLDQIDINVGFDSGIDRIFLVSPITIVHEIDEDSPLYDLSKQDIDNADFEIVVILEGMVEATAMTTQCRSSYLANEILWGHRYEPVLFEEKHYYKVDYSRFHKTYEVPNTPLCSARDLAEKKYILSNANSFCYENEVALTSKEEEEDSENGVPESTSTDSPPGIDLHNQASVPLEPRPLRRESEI
HEK293 Tl flux – counter-screen for Kir2.1 inhibitors: effect in parental HEK293 cells; shares compounds with KCNQ2 pot; FluxOR thallium flux fluorescence; 0% = unstimulated blank wells; FluxOR signal as % of negative control (100 = no effect), % at 10 µM; 19% of 2,300 active;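 active means dye signal at least 3 control SD above or below untreated wells in both duplicates, raw fluorescence within 3, either direction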;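 further: percent is based on the flux ratio of peak minus minimum fluorescence over baseline F0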
CHO-K1 ctr – parental CHO-K1 activity in KCNQ2 potentiator counter-screen | shares compounds with KCNQ2 pot | parental CHO-K1 cells, FluxOR thallium flux fluorescence; zero = vehicle mean+3SD, 100% = vehicle-minus-blank window | activity increase over 3SD of controls, % at 10 µM | 43% of 1,200 active | AID 2282;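 active means signal rise of at least 3 SD above the untreated control mean, in both duplicate wells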;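 further: counter screen of KCNQ2 potentiator hits so any rise reflects channel-independent effects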
KCNQ1 pot spec – tests whether KCNQ2 potentiators also act on human KCNQ1; activation over 3SD threshold, % at 10 µM; CHO KCNQ1 stable, FluxOR thallium flux fluorescence; beyond 3SD, as % of vehicle-control signal; shares compounds with KCNQ2 pot; 28% of 1,200 active;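 active means fluorescence ratio rise of at least 3 SD of vehicle wells above their mean, in both replicate wells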
KCNQ2 pot conf – confirmation of rat KCNQ2 potassium channel potentiators. shares compounds with KCNQ2 pot. CHO-KCNQ2 cells, FluxOR thallium flux fluorescence. potentiation, less the hit threshold, % at 10 µM. 68% of 1,200 active. AID 2287;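 active means fluorescence ratio rising 3 SD or more over the vehicle control mean in both replicates, plus primary screen hit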;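 further: peak minus minimum thallium fluorescence divided by baseline after K/Tl stimulus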
Kir2-1 sel – mouse Kir2.1 off-target activity of KCNQ2 potentiators; 2% of 1,200 active; HEK293 Kir2.1, FluxOR thallium flux fluorescence; shares compounds with KCNQ2 pot; activity over 3SD threshold, % at 10 µM; AID 2345;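 active means fluorescence ratio rise of at least 3 SD above the vehicle-control mean, seen in both replicates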
KCNQ2 W236L pot – KCNQ2 potentiators acting on retigabine-insensitive rat KCNQ2 W236L mutant; shares compounds with KCNQ2 pot; current increase over 3SD of negative controls (%), stronger effect = higher value, % at 25 µM; 10% of 940 active; CHO KCNQ2-W236L, automated patch clamp current;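 active means current increase at least 3 SD of the untreated controls above them in both duplicate recordings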
Hits are given with their value; – = inactive; · = no result given. The list is not random: actives were taken first. Their share in the collection is about 1.6%.

SMILES	KCNQ2 pot	KCNQ2 inh	Kir21 conf inh	HEK293 Tl flux	others
O=S(=O)(c1ccc(Br)c2ccccc12)N1CCCC1	–	–	·	·
O=C(Cc1cccs1)NC(c1ccccc1)c1ccccc1	·	–	·	·
O=C(CCC1CCCCC1)NNC(=O)NC12CC3CC(CC(C3)C1)C2	9.3	–	–	–	CHO-K1 ctr=–;KCNQ1 pot spec=–;KCNQ2 pot conf=12;Kir2-1 sel=–;KCNQ2 W236L pot=–
O=C(NCCN1CCCC1)c1ccc(Br)cc1	–	–	·	·
CC(=O)Nc1ccc(S(=O)(=O)N2CCN=C2SCc2ccccc2C)cc1	·	–	·	·
Cc1ccc(SCCNC(=S)Nc2ccc(C)c(C)c2)cc1	10	–	–	72%	CHO-K1 ctr=1.9;KCNQ1 pot spec=16;KCNQ2 pot conf=–;Kir2-1 sel=–;KCNQ2 W236L pot=–
O=C(Nc1ccccc1Cl)c1cc(S(=O)(=O)N2CCCCC2)ccc1N1CCOCC1	·	–	·	·
CCN1CCN(c2ccc(NC(=O)c3cc(OC)c(OC)c(OC)c3)cc2)CC1	·	–	·	·
CC(=O)Nc1ccc(S(=O)(=O)Nc2ccccc2N2CCOCC2)cc1Cl	·	–	·	·
CCn1c(=O)c(C(=O)NCc2ccccc2)c(O)c2ccccc21	·	–	·	·
O=C(Nc1cccc(F)c1)N(Cc1ccc(Cl)cc1)CC(O)C(F)(F)F (stereo not given)	6.71	–	–	–	CHO-K1 ctr=–;KCNQ1 pot spec=39.8;KCNQ2 pot conf=13.7;Kir2-1 sel=–;KCNQ2 W236L pot=–
CCOC(=O)c1sc2ncnc(NCc3ccco3)c2c1C	14	–	–	238%	CHO-K1 ctr=23;KCNQ1 pot spec=–;KCNQ2 pot conf=47;Kir2-1 sel=–;KCNQ2 W236L pot=–
O=C(NNC(=O)c1ccc(Cn2cccn2)o1)NC12CC3CC(CC(C3)C1)C2	–	–	·	·
COc1cccc(C(=O)N2CCN(C(=O)C3CC3)CC2)c1	–	–	·	·
O=C(CN1CCCCC1)NNc1nc(-c2ccccc2)c2cc(Br)ccc2n1	11	–	–	–	CHO-K1 ctr=75;KCNQ1 pot spec=–;KCNQ2 pot conf=71;Kir2-1 sel=–;KCNQ2 W236L pot=–
COc1cccc(NC(=O)CCS(=O)(=O)c2ccc(Br)cc2)c1	–	–	·	·
Cc1cc(C)n(C(=O)CNC(=O)c2cccc(F)c2)n1	–	–	·	·
COc1ccccc1CCNC(=O)C(=O)NCC1OCCN1C(=O)c1ccc(Cl)cc1 (stereo not given)	–	–	·	·
Cc1ccc(C(C)NC(=S)NC2CCCCC2)c(C)c1 (stereo not given)	7.3	–	·	·	CHO-K1 ctr=70;KCNQ1 pot spec=–;KCNQ2 pot conf=–;Kir2-1 sel=–;KCNQ2 W236L pot=8.5%
CC(OC(=O)Cn1cnc2c1c(=O)n(C)c(=O)n2C)C(=O)N(C)c1ccccc1 (stereo not given)	–	–	·	·
CCN(Cc1ccccc1)C(=O)c1c(-c2ccccc2Cl)noc1C	–	–	·	·
CCOC(=O)C1(Cc2ccccc2)CCCN(S(=O)(=O)N(C)C)C1 (stereo not given)	–	–	·	·
Cc1ncc(CN2CCC(CO)(CCc3ccccc3)CC2)s1	–	–	·	·
CN(C)C(=O)c1cc(C(=O)c2ccc(F)cc2C(F)(F)F)c[nH]1	–	–	·	·
C/C(=N/NC(=O)NC12CC3CC(CC(C3)C1)C2)c1ccccc1	·	–	·	·
SMILES	KCNQ2 pot	KCNQ2 inh	Kir21 conf inh	HEK293 Tl flux	others
CCCSc1cc(NCCOC(=O)CCC)c([N+](=O)[O-])c2nonc12	·	–	·	·
COc1ccc(CC(=O)OCC(=O)N2CCCc3ccccc32)cc1OC	–	–	·	·
O=C(CN(c1ccc(F)cc1)S(=O)(=O)c1ccccc1)NCCSC1CCCCC1	·	–	·	·
O/N=C/c1cn(-c2ccccc2)nc1-c1cccnc1	·	–	·	·
CCCCCCNC(=O)CC(c1ccccc1)c1cc(Br)ccc1O (stereo not given)	29	–	–	–	CHO-K1 ctr=–;KCNQ1 pot spec=–;KCNQ2 pot conf=64.0;Kir2-1 sel=–;KCNQ2 W236L pot=–
CN(c1ccc(OCC(=O)OCC(=O)NCc2ccco2)cc1)S(=O)(=O)c1ccc2ccccc2c1	–	–	·	·
CC(NCCS(=O)(=O)c1ccc(Cl)cc1)c1cccc(Cl)c1 (stereo not given)	–	–	34%	–
COc1ccc(C[C@H]2CN3C(=NC[C@@H]3C(C)C)N2CCNC(=O)c2ccc(C)c(Br)c2)cc1	·	–	49%	–
Cc1nn2c(NCCN(C)C)c3c(nc2c1-c1ccccc1)CCCC3	6.1	–	·	·	CHO-K1 ctr=–;KCNQ1 pot spec=–;KCNQ2 pot conf=–;Kir2-1 sel=–
S=C(Nc1ccc(Oc2ccccc2)cc1)Nc1cccnc1	18	–	–	–	CHO-K1 ctr=8.9;KCNQ1 pot spec=–;KCNQ2 pot conf=83;Kir2-1 sel=–;KCNQ2 W236L pot=4.7%
CCCOc1ccc(CCC(=O)N/N=C/c2ccco2)cc1	–	–	·	·
COc1cc(CN(C)CCc2ccccc2)ccc1OCc1ccccc1	·	–	16.5%	–
CCOc1ccccc1N1C(=O)CN(Cc2ccc(OC)c(OC)c2)C1=S	–	–	·	·
Fc1ccc(Nc2nnc(C(F)(F)F)s2)cc1Cl	7.2	–	–	–	CHO-K1 ctr=–;KCNQ1 pot spec=76;KCNQ2 pot conf=16;Kir2-1 sel=–;KCNQ2 W236L pot=–
COc1ccc(C)cc1NC(=O)C1CCN(S(C)(=O)=O)CC1	·	–	·	·
Cc1cc(Br)ccc1OCCNCc1ccccc1	·	–	25.0%	–
Cc1cccc(NC(=O)C2CCN(C(=O)N3CCOc4ccccc43)CC2)c1C	–	–	·	·
CSCCC(NC(=O)c1ccc(Cl)cc1)C(=O)OCC(=O)N1CCCC1=O (stereo not given)	8.8	–	–	–	CHO-K1 ctr=–;KCNQ1 pot spec=–;KCNQ2 pot conf=18;Kir2-1 sel=–;KCNQ2 W236L pot=26%
CC1CCCN(c2ccc(C(=O)OCC(=O)N3c4ccccc4Sc4ccccc43)cc2[N+](=O)[O-])C1 (stereo not given)	·	–	·	·
CC(C)c1ccc2nc(NC(=O)C3CC3)sc2c1	5.6	–	–	68%	CHO-K1 ctr=21;KCNQ1 pot spec=–;KCNQ2 pot conf=28;Kir2-1 sel=–;KCNQ2 W236L pot=27%
CC1CCCCN1C(=O)NC1CC(=O)N(c2ccc3c(c2)OCCO3)C1 (stereo not given)	–	–	·	·
CCOC(=O)c1ccc(CNC(=O)C2CCC(=O)N(CCc3ccccc3)C2)o1 (stereo not given)	–	–	·	·
COc1ccc(Nc2ccnc3ccccc23)cc1	–	–	14%	–
Cc1cccc(C(=O)NNC(=S)NC(=O)c2ccccc2)c1	–	–	·	·
COc1ccc(/C=C/C(=O)NC(=S)NCC2CCCO2)cc1 (stereo not given)	–	–	·	·
SMILES	KCNQ2 pot	KCNQ2 inh	Kir21 conf inh	HEK293 Tl flux	others
COC(=O)c1sccc1NC(=S)NCc1ccc(Cl)cc1	7.2	–	–	212%	CHO-K1 ctr=2.7;KCNQ1 pot spec=–;KCNQ2 pot conf=38;Kir2-1 sel=–;KCNQ2 W236L pot=–
COc1ccccc1N1CCN(C(=O)NCc2cccc(C(F)(F)F)c2)CC1	7	–	–	–	CHO-K1 ctr=–;KCNQ1 pot spec=–;KCNQ2 pot conf=–;Kir2-1 sel=–;KCNQ2 W236L pot=–
CC(=O)Nc1cccc(Oc2ccc3c(c2)C(=O)NC3=O)c1	–	–	·	·
O=C(Nc1nc(-c2ccc(-c3ccccc3)cc2)cs1)c1cc([N+](=O)[O-])ccc1N1CCOCC1	–	–	·	·
O=C(O)CCCNC(=O)OCc1ccccc1	·	–	·	·
CC(CCc1ccccc1)NC(=O)CC(C)c1ccccc1 (stereo not given)	·	–	56%	–
